From PubChem
Pf growth 96h: P. falciparum growth inhibition at 96 hour, primary screen for plastid delayed-death inhibitors; P. falciparum luciferase reporter growth, 96 h; Potency, µM (highest dose often 28.7 µM), for the others: at the top dose activity change, negative = inhibition, actives largely listed as inhibitors; actives 6.9% (n = 320,000); active = well fitted inhibition curve with a large enough effect; inconclusive = small, poorly fitted or top-dose-only effect, or another doubt; inactive = no such curve, though single readings can be large or run the other way; also: potency is read from the fitted curve at half-maximal effect; % is scaled to controls: 0 for no effect and ±100 for the full control effect
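Luminescence readout: decreased luciferase signal marks inhibited growth of reporter-expressing P. falciparum in infected red cells (2% hematocrit, 0.05% parasitemia final), exposed to compound two generations (96 h, 37 C, 5% CO2).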
Pf growth 48h: inhibits P. falciparum growth in the first generation, 48 h. P. falciparum luciferase growth in erythrocytes, 48 h. Potency, µM (top dose mostly 28.7 µM), inactives show at the highest dose activity change, negative = inhibition, actives largely listed as inhibitors. actives 5.9% (n = 310,000). AID 504832; active = well fitted inhibition curve with a large enough effect; inconclusive = small, poorly fitted or top-dose-only effect, or another doubt; inactive = no such curve, though single readings can be large or run the other way; also: potency is read from the fitted curve at half-maximal effect; % is scaled to controls: 0 for no effect and ±100 for the full control effect
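Here the parasites carry a stable luciferase gene and grow inside erythrocytes in Albumax-based RPMI medium with compound for one erythrocytic cycle. Activity is scored as loss of luminescent signal.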
Shiga inhibitor: inhibitors of Shiga toxin in Vero cells | Vero cells, Shiga toxin protein synthesis inhibition reporter | inhibition, % at 38.7 µM | actives 9.2% (n = 290,000) | AID 2315; in the data active = inhibition mostly above about 28%, no sharp cut-off; inactive = mostly below about 43%; also: 0% is about no effect
SARS PLpro yeast: SARS-CoV PLP inhibition in yeast; S. cerevisiae expressing SARS-CoV PLpro, growth rescue; Potency, µM (titrated, usually from 32.9 µM), for inactives: top-dose activity, positive = growth rescue, hits mostly activators; actives 0.19% (n = 330,000); AID 485353; also: potency is read from the fitted curve at half-maximal effect; 0% is about no effect; nearly all actives have a fitted effect of over 55% in size
CHX counter: affects cycloheximide protein synthesis inhibition readout, counter-screen. max response, %. actives 12% (n = 300,000). AID 2314. cell reporter, cycloheximide protein synthesis inhibition counterscreen; in the data active = max response mostly above about 13%, no sharp cut-off; inactive = mostly below about 14%; also: read at 38.3 µM for the half of the compounds with a filed dose; 0% is about no effect
NS1 function inh: influenza NS1 inhibition; Potency, µM (highest dose often 46.1 µM), for inactives: at the highest dose activity, positive = more growth; actives 0.4% (n = 270,000); AID 2326; also: potency is read from the fitted curve at half-maximal effect; actives are rising curves; nearly all actives have a fitted effect of over 50% in size
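OD600 was taken as the measure of yeast growth restored by compound in an NS1-expressing S. cerevisiae strain. Cells had been washed out of glucose medium and diluted 1:100 into galactose -URA medium, pH 6.0.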
* = called active by the depositor; i = inactive; ? = inconclusive; . = no result given. Only some compounds are listed: those with a hit (about 21% of all), similar ones and a draw of the others. Unless noted, calls follow the shape of the full dose curve.

SMILES | Pf growth 96h | Pf growth 48h | Shiga inhibitor | SARS PLpro yeast | CHX counter | NS1 function inh
Cc1ccc(CCC(=O)Nc2ccc(C)c(C)c2)o1 | 37% | 38% | 17 | -4% | 19* | -29%
Nc1ccccc1C(=O)OCCOc1ccccc1 | . | 240% | 87* | -7% | 34* | -34%
Cc1ccc2sc(NC(=O)C3CC3)nc2c1C | 49% | 39% | 63* | -32% | 36* | -43%
O=C(NNS(=O)(=O)c1ccc(F)cc1)c1cc2ccccc2cc1O | 2% | 39% | -2 | -2% | -3 | 2%
COc1ccc(C2=NOC(Cn3nc(C(=O)NCc4ccc(C)cc4)cc3-c3ccccc3)C2)cc1 (centres undefined) | 10µM* | 10µM* | . | -1% | . | .
O=S(=O)(NCc1csc(-c2cccs2)n1)c1ccccc1 | 18% | 2% | 41 | -1% | 6.7* | -6%
COC(=O)CNC(c1ccccc1)c1cc(Br)ccc1NS(=O)(=O)c1ccc(C)cc1 (centres undefined) | 42% | 12µM* | -9 | -26% | 1 | ?
CCN(C(=O)CN1C(=O)S/C(=C\c2cccc(Cl)c2)C1=O)C1CCS(=O)(=O)C1 (centres undefined) | 12µM* | ? | 1 | 3% | -2 | 4%
CC(=O)Nc1ccc(S(=O)(=O)NNc2ccc([N+](=O)[O-])cc2)cc1 | ? | 23% | -2 | -13% | -2 | -107%
CCCCOC(=O)c1ccc(OC(=O)c2cccnc2)cc1 | 56% | 0% | 33* | 15% | 24* | -63%
NC(=S)N=Nc1c(O)[nH]c2ccccc12 | ? | 45% | -2 | ? | -5 | -8%
CCN(CC)c1cccc(OC(=O)c2cccnc2Cl)c1 | 8% | 25% | 23 | 3% | 14 | -16%
Cc1ccc(C(=O)c2cc(Br)ccc2N)cc1 | 1.7µM* | 35% | 45* | -5% | 22* | .
COc1ccccc1-c1cc(C(=O)N/N=C/c2ccoc2)c2ccccc2n1 | 0% | 9.3µM* | -8 | -3% | 9 | ?
CC(C)COc1ccc2[nH]c3c(c2c1)CCCC3=O | ? | . | -16 | ? | -2 | -6%
O=C(CCCC(=O)c1ccccc1)NCCc1ccccc1 | 6% | -7% | 2 | -3% | 8 | 4%
O=C(NCCCCCCNC(=O)c1cncc(O)c1)c1cncc(O)c1 | 2% | 81% | 3 | 1% | -5 | -3%
COc1ccc2oc(=O)c(C(=O)NCc3ccccc3)cc2c1 | ? | -1% | -2 | 0% | -4 | -8%
O=c1c2ccccc2n(Cc2ccc(F)cc2)c(=O)n1C1CCCC1 | 13µM* | ? | -7 | -24% | 1 | -32%
O=c1c2ccccc2nnn1CSc1nnc(-c2cccnc2)n1-c1ccccc1F | 0% | ? | -15 | 3% | -5 | 10%
O=[N+]([O-])c1cccc(N=NN(CCO)c2cccc([N+](=O)[O-])c2)c1 | . | -13% | -8 | -1% | -2 | -5%
CC(=O)c1ccc(NC(=S)NC(=O)Cc2ccc(Cl)cc2)cc1 | 5% | 7% | 14 | 1% | -2 | 4%
Cc1ccc(S(=O)(=O)NCc2ccccc2)cc1C(=O)NCc1ccccn1 | 18% | 2% | -32 | 0% | -3 | 1%
O=c1c2cc(O)c(O)cc2oc2cc(O)c(C3OC(CO)C(O)C(O)C3O)c(O)c12 (centres undefined) | 43% | 9% | . | 1% | . | .
CC(=O)Nc1ccc(N=NC2C(=O)N(C(N)=S)N=C2C)cc1 (centres undefined) | ? | 1% | 40 | -2% | 21* | ?
SMILES | Pf growth 96h | Pf growth 48h | Shiga inhibitor | SARS PLpro yeast | CHX counter | NS1 function inh
CCOc1cc(/C=C2\C(=O)N(CCC#N)N=C2C)ccc1OCC(N)=O | 25% | 13% | -3 | 2% | -1 | .
C/C=C/c1cc(CN2CCN(c3ccccc3)CC2)c(O)c(OC)c1 | 1.7µM* | 1.3µM* | 20 | -3% | -1 | .
O=C(Nc1nnc(-c2ccc(Cl)cc2)o1)C1CCCCC1 | -89% | ? | -8 | 5% | -2 | 1%
Cc1ccc(N2C(=O)CC(N3CCN(C)CC3)C2=O)cc1 (centres undefined) | 1% | -27% | 4 | -25% | -4 | -3%
Cc1cc(NC(=O)CSc2nccn2-c2cccc(Cl)c2)no1 | -5% | -9% | -6 | -2% | -1 | -21%
O=C(Nc1nc2c(Cl)cccc2s1)C1CC1 | 38% | 29% | 27 | -32% | 15 | -45%
CC(NC(=O)COC(=O)c1cc([N+](=O)[O-])ccc1N1CCOCC1)c1ccccc1 (centres undefined) | ? | -8% | 2 | -1% | 9 | 7%
Cc1ccc(C(=O)O)cc1NC(=S)NC(=O)c1ccc(COc2ccccc2)cc1 | 24% | 1% | -29 | 0% | 2 | 19%
C[C@H](OC(=O)N1CCN(C(c2ccccc2)c2ccccc2)CC1)[C@@H]1O[C@@]2(C)CCC[C@H]1O2 | 4.7µM* | 6.6µM* | . | -1% | . | .
CCN(CC)C(=O)COc1coc(CN2CCN(c3ccccc3)CC2)cc1=O | 10µM* | -5% | -5 | 1% | 4 | 15%
Cc1ccc(C(=O)CC(=O)COc2ccc(Cl)cc2)cc1 | 151% | ? | 27 | -11% | 18* | -7%
Cc1cccc(S(=O)(=O)NC2CCCCCCC2)c1 | -3% | -9% | -2 | -3% | 0 | -43%
Cc1cnc(C(=O)Nc2ccccc2-n2cccc2)cn1 | 12µM* | 8% | 9 | -5% | 3 | -5%
CCc1nnc(NS(=O)(=O)c2ccc(N/C=C\C(=O)c3cccc4ccccc34)cc2)s1 | 9.3µM* | -29% | -7 | -16% | 1 | 4%
Cc1nn(CCC(=O)NNC(=S)Nc2ccc(F)cc2)c(C)c1[N+](=O)[O-] | ? | 13% | -6 | -23% | -1 | -9%
O=C(NNC(=O)c1ccccc1Cl)c1cccs1 | ? | 79% | 35* | 9% | 31 | 9%
OCC1CCCN(C(=S)Nc2ccc(Oc3ccccc3)cc2)C1 (centres undefined) | 26% | 225% | 80* | -2% | 43* | 1%
C/C(=N\Nc1ncc(Br)cn1)c1cccc([N+](=O)[O-])c1 | -9% | 37% | 90 | -9% | 26* | -33%
CC1CCN(C(=O)C2CCCN(S(=O)(=O)c3cccc4nsnc34)C2)CC1 (centres undefined) | -29% | 5% | -4 | . | -2 | 9%
CC(OC(=O)CCc1nc2ccccc2c(=O)[nH]1)C(=O)c1ccc(C(C)(C)C)cc1 (centres undefined) | -9% | 2% | 60* | 6% | 22* | 7%
